Experimental findings from PubChem BioAssay AID1626 (SRMLSC, 2009) are described below.

Among all 220,000 compounds or so, about 2,000 (0.91%) were called active. Inconclusive results (about 2%) are left out. Rule as the data show it: inconclusive = inhibition above about 80% without an active follow-up result; inactive = below that; test concentration not stated here. Only a sample is shown. Entries with a potency or affinity are not part of this list.

This test in a line: M. tuberculosis H37Rv growth inhibitors, H37Rv strain (AID 1626).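 Also: bacteria incubated seven days before Alamar blue readout; 0% = bacteria only wells and 100% = bacteria with antibiotic wells.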 The following applies: active compounds read high, concentration not given here.
`CCOc1ccc(NC(=O)CSc2nccn2C)cc1`: the inhibition was -4.59% (inactive).

Turning to `Cc1ccc(NC(=O)CSC2=NCCN2)cc1`, the inhibition is -0.03% (inactive).

For `CCCCOc1ccc(NC(=O)CN2CCN(C(=O)OCC)CC2)cc1`, the inhibition is -7.38% (inactive).

Consider `COc1cc2c(cc1OC)C(c1ccco1)CC(=O)N2` (stereo not drawn), for which the inhibition was -0.34% (inactive).

For the compound `COc1cc(/C=C/c2ccc3cccc([N+](=O)[O-])c3n2)ccc1OCC(=O)O`, the inhibition is 6.21% (inactive).

Consider `CC(=O)Nc1ccc(/C=C/c2ccc3c([N+](=O)[O-])cccc3n2)cc1`, for which the inhibition was -0.6% (inactive).

As for `Cc1ccc(C(c2sc3nc(C)nn3c2O)N2CCOCC2)cc1` (stereo not drawn), the inhibition is -3.42% (inactive).

Regarding `CCOC(=O)c1ccc(NC(=O)c2nc[nH]c2C(=O)NC)cc1`, the inhibition was -7.95% (inactive).

In the case of `COc1ccc(NC(=O)c2nc[nH]c2C(=O)N[C@@H](C)C(=O)OC(C)(C)C)cc1`, the inhibition is 5.92% (inactive).

Regarding `CNC(=O)c1[nH]cnc1C(=O)Nc1ccc(OC)cc1`, the inhibition was 5.16% (inactive).

For `CNC(=O)c1[nH]cnc1C(=O)Nc1ccc(C)cc1`, the inhibition is 16.9% (inactive).

In the case of `CCOC(=O)c1ccc(NC(=O)c2nc[nH]c2C(=O)N[C@@H](CC(C)C)C(=O)OCc2ccccc2)cc1`, the inhibition was -7.55% (inactive).

As to `Cc1ccc(NC(=O)c2nc[nH]c2C(=O)Nc2ccc(C)cc2)cc1`, the inhibition was -0.81% (inactive).

In the case of `Cc1ccc(CSc2ncnc3ccccc23)cc1`, the inhibition is 5.46% (inactive).

Consider `CCCOc1ccc(C(=O)NCC2OCCc3ccccc32)cc1OC` (stereo not drawn), for which the inhibition was -1.65% (inactive).

For `CCOC(=O)C1CCCN(C2CC(=O)N(c3cccc(C)c3)C2=O)C1` (stereo not drawn), the inhibition is -3.61% (inactive).

On to `CN(C)c1c(F)cc(C(=O)NCc2ccccc2)cc1F`, for which the inhibition is -11.1% (inactive).

With `CN(CC(=O)Nc1ccc(Cl)cc1)CC(=O)Nc1cc(Cl)ccc1C#N`, the inhibition was -1.32% (inactive).

For `ClCc1csc(N/N=C/c2cccs2)n1`, the inhibition was -4.27% (inactive).

In the case of `CNc1nc(OC)nc(N2CCOCC2)n1`, the inhibition is -9.75% (inactive).

With `CSc1cccc(CN2CCN(Cc3ccccc3)C(CCO)C2)c1` (stereo not drawn), the inhibition is 3.04% (inactive).

For `O=C1c2ccccc2S(=O)(=O)c2cc(C(=O)N3CCN(c4ccc(Cl)cn4)CC3)ccc21`, the inhibition was 5.58% (inactive).

Take `CSc1ncc(-c2ccccc2)cn1`: the inhibition was 2.05% (inactive).

Take `CSc1nnc(-c2ccccc2)c(-c2ccccc2)n1`: the inhibition was 13.9% (inactive).

Regarding `COc1ccccc1-c1ccc(SCc2ccc(F)cc2)nn1`, the inhibition was -3.99% (inactive).

As for `O=C(O)/C=C/C(=O)Nc1ccc(C(=O)c2ccccc2)cc1`, the inhibition was -9.86% (inactive).

Turning to `CCOc1ccc(-c2cn3ccccc3n2)cc1`, the inhibition is 1.22% (inactive).

Take `CCOC(=O)c1cccc(S(=O)(=O)N(CCO)Cc2cc3cc(OC)ccc3[nH]c2=O)c1`: the inhibition was -6.73% (inactive).

Consider `Cc1ccc(NCc2nc3ccccc3n2CCOc2ccccc2)cc1`, for which the inhibition is 4.17% (inactive).

Take `COc1ccc(NCc2nc3ccccc3n2CCOc2ccccc2)cc1`: the inhibition is 77.4% (inactive).

Take `CC(OC(=O)C1CC1)C(=O)Nc1cc(C(F)(F)F)ccc1Cl` (stereo not drawn): the inhibition is -2.2% (inactive).

`O=C(OC(c1ccccc1)c1nccc2ccccc12)c1cccc([N+](=O)[O-])c1` (stereo not drawn): the inhibition is 2.31% (inactive).

Turning to `CC(C)C(OC(=O)c1ccccc1)c1nccc2ccccc12` (stereo not drawn), the inhibition is 1.56% (inactive).

As for `O=C(CC1SC(=Nc2ccccc2)N(CCc2c[nH]c3ccccc23)C1=O)Nc1ccccc1F` (stereo not drawn), the inhibition is 11.6% (inactive).

As to `COc1cc(/C=C(\C#N)C(=O)NCC2CCCO2)cc(OC)c1OC` (stereo not drawn), the inhibition was 2.41% (inactive).

As for `CCCCCCN1C=CC=C/C1=C/C=C(C#N)C#N`, the inhibition was -1.95% (inactive).

Consider `CCCOc1ccc(C(=O)C(CN2CCOCC2)c2ccccc2)cc1` (stereo not drawn), for which the inhibition was 78.9% (inactive).

As for `COc1ccc(C(=O)CN2CCOCC2)cc1F`, the inhibition was -8.03% (inactive).

Regarding `COc1ccc(C(O)C(CN2CCOCC2)c2ccccc2)cc1F` (stereo not drawn), the inhibition was -9.62% (inactive).

Regarding `CCCCOc1ccc(C(=O)C(CN2CCOCC2)c2ccccc2)cc1` (stereo not drawn), the inhibition is 66.5% (inactive).

As to `CC(NC1CCCCC1)C(O)C12CC3CC(CC(C3)C1)C2` (stereo not drawn), the inhibition is -0.62% (inactive).

On to `CCn1nc(C(=O)OCC(=O)c2cc(C)n(Cc3cccs3)c2C)c2ccccc2c1=O`, for which the inhibition was -3.97% (inactive).

Turning to `CN1CCN(NC(=O)c2cccc(C(F)(F)F)c2)CC1`, the inhibition is -1.25% (inactive).

Take `CCNc1nc(NC(C)(C)C)nc(N(C#N)CC)n1`: the inhibition was 2.33% (inactive).

Take `COc1ccc(Nc2nc3c(C)cccn3c(=O)c2C=NCc2ccccc2)cc1`: the inhibition was 10.2% (inactive).

Take `Cc1cccn2c(=O)c(C=Nc3ccccc3)c(NCCO)nc12`: the inhibition is 2.59% (inactive).

As to `COc1cc(C(=O)OCC(=O)NC2CCS(=O)(=O)C2)c([N+](=O)[O-])cc1OC` (stereo not drawn), the inhibition is -0.03% (inactive).

Turning to `COC(CC(=O)NNC(=S)Nc1ccc(Cl)cc1)OC`, the inhibition was 4.27% (inactive).

On to `CCOC(=O)C1=C(N)N(c2ccc(N3CCCCC3)cc2)C(=O)C1`, for which the inhibition is -16.5% (inactive).

Turning to `O=C(CN(C(=O)c1ccccc1Cl)C1CCCCC1)Nc1ccc(Cl)c([N+](=O)[O-])c1`, the inhibition was -3.85% (inactive).

In the case of `Cc1ccc([N+](=O)[O-])cc1NC(=O)CN(C(=O)c1ccc(Cl)cc1)C1CCCCC1`, the inhibition was 3.68% (inactive).

In the case of `Cc1ccccc1NC(=O)C(=O)NCCCN1CCOCC1`, the inhibition was -3.37% (inactive).

As to `COc1cc(C(=O)O/N=C(\N)c2cccc([N+](=O)[O-])c2)cc(OC)c1OC`, the inhibition is -4% (inactive).

As for `COc1cccc(/C=C/C(=O)c2ccc(C)c([N+](=O)[O-])c2)c1`, the inhibition is 17.5% (inactive).

Take `COc1cc(/C=C/C(=O)c2ccc(C)c([N+](=O)[O-])c2)cc(OC)c1O`: the inhibition was 9.83% (inactive).

In the case of `COc1cc(/C=C/C(=O)c2ccc(O)cc2)ccc1OCC#N`, the inhibition was 17.5% (inactive).

Take `COc1cccc(OCCNC(=O)c2cccc(OC)c2)c1`: the inhibition was 4.61% (inactive).

In the case of `COc1cc(/C=C/C(=O)c2ccc(C)cc2)ccc1OCC#N`, the inhibition was 8.8% (inactive).

With `COc1cccc(C(=O)/C=C/c2ccc(SC)cc2)c1`, the inhibition is 5.8% (inactive).

With `O=C(NCCOc1ccccc1)c1cc(C(=O)NCCOc2ccccc2)cc([N+](=O)[O-])c1`, the inhibition is 15.8% (inactive).

For `CC(=O)c1c(C)[nH]c(C(=O)CSc2nnc(CN3CCCCCC3=O)n2-c2ccccn2)c1C`, the inhibition is -2.46% (inactive).

Regarding `Cc1ccc(C(=O)N(c2ccccc2)C2CC(C)N(C(=O)c3ccco3)c3ccccc32)cc1` (stereo not drawn), the inhibition is 0.9% (inactive).

For the compound `CCn1c(SCC(=O)Nc2nccs2)nnc1-c1ccccc1`, the inhibition was -4.51% (inactive).

Regarding `Clc1cc2nc[nH]c2cc1Cl`, the inhibition is -8.63% (inactive).

For the compound `CCCc1cc(=O)[nH]c(SCc2csc(-c3ccccc3)n2)n1`, the inhibition is -1.65% (inactive).

Turning to `Nc1nnc(-c2cccc(F)c2)s1`, the inhibition was 1% (inactive).

Take `CC1CN(c2ccc(S(=O)(=O)N3CCOCC3)cn2)CC(C)O1` (stereo not drawn): the inhibition was -1.99% (inactive).

Consider `CC(=O)c1cc(C#N)c(SCc2ccc(F)cc2)nc1C`, for which the inhibition is -3.8% (inactive).

With `Cc1ccc(S(=O)(=O)CCN2CCC(n3cccc3)CC2)cc1`, the inhibition is -2.9% (inactive).

With `O=C(/C=C/c1cccc([N+](=O)[O-])c1)Nc1ccc(NC(=O)c2cccs2)cc1`, the inhibition is 3.17% (inactive).

As for `O=C(/C=C/c1ccc(N2CCCCC2)c([N+](=O)[O-])c1)c1ccc(O)cc1`, the inhibition is 52.4% (inactive).

Turning to `COc1cc(/C=C/C(=O)O)cc(OC)c1OC`, the inhibition is -1.87% (inactive).

As for `COc1ccc(Oc2ccc(/C=C/C(=O)c3cccc(OC)c3)cc2[N+](=O)[O-])cc1`, the inhibition is 4.34% (inactive).

For the compound `COc1cc(/C=C/C(=O)OCC(=O)NC(=O)NC(C)(C)C)ccc1OCC#N`, the inhibition is 53.3% (inactive).

In the case of `O=C(/C=C/c1cccc([N+](=O)[O-])c1)Nc1cccc(NC(=O)c2cccs2)c1`, the inhibition was 13.1% (inactive).

For the compound `COc1cc(/C=C/C(=O)c2ccccc2O)cc(OC)c1OC`, the inhibition is -1.73% (inactive).

Consider `COc1cc(/C=C/C(=O)OCC(=O)NC(=O)NC(C)C)ccc1OCC#N`, for which the inhibition is 11.7% (inactive).

In the case of `CCN(C(=O)CSc1nnc(-c2ccc(Cl)cc2)n1C)C1CCS(=O)(=O)C1` (stereo not drawn), the inhibition was 1.77% (inactive).

Take `O=C(NCc1nnc(SCC(=O)N2CCOCC2)o1)c1cccs1`: the inhibition was 3.48% (inactive).

As for `COc1ccc(-n2cc(CNCCN3CCOC3=O)c(-c3ccccc3Cl)n2)cc1`, the inhibition was 2.78% (inactive).

For the compound `COC(=O)NC(NC(=S)Nc1cccc(C)c1)C(Cl)(Cl)Cl` (stereo not drawn), the inhibition was -2.36% (inactive).

Regarding `O=C(/C=C/c1ccc([N+](=O)[O-])cc1)NC1CC2CCC1C2` (stereo not drawn), the inhibition was 73.7% (inactive).

In the case of `O=C(/C=C/c1ccccc1)NC1CC2CCC1C2` (stereo not drawn), the inhibition was 0.01% (inactive).

On to `O=C(/C=C/c1ccccc1F)c1ccoc1`, for which the inhibition was 2.06% (inactive).

Take `CN(C)/C=C/C(=O)c1cccc([N+](=O)[O-])c1`: the inhibition was 6.88% (inactive).

Take `O=c1c2ccccc2ncn1CCOCCOc1cccc(Br)c1`: the inhibition is -2.48% (inactive).

Take `CC(C)(C)c1ccc(OCCOc2ccc(C(C)(C)C)cc2NC=O)c(NC=O)c1`: the inhibition is 7.57% (inactive).

Turning to `Cc1cc(NC(=O)CSc2ccc(-c3cccc([N+](=O)[O-])c3)nn2)no1`, the inhibition is 13.3% (inactive).

On to `Cn1c(O)c(N=NC(=O)C2COc3ccccc3O2)c2ccccc21` (stereo not drawn), for which the inhibition is 2.52% (inactive).

For `COc1ccc(Br)cc1CN(C)C(C)C(=O)Nc1cc([N+](=O)[O-])ccc1OC` (stereo not drawn), the inhibition was 6.06% (inactive).

On to `O=Nc1c(O)n(Cc2cccc(Cl)c2)c2ccccc12`, for which the inhibition is -7.32% (inactive).

Turning to `c1ccc(Cc2nn3c(COc4ccccc4)nnc3s2)cc1`, the inhibition was 8.35% (inactive).

For the compound `CSc1nc(C)c(Cc2c(F)cccc2Cl)c(=O)[nH]1`, the inhibition is -5.44% (inactive).

For the compound `C=C(C)C1CC=C(CN2CC(C)OC(C)C2)CC1` (stereo not drawn), the inhibition was -0.53% (inactive).

`Cc1ccc2c(Cl)cc(Cl)c(OCC(=O)N(C(C)C)C(C)C)c2n1`: the inhibition was 7.37% (inactive).

For the compound `Cc1ccc2c(Cl)cc(Cl)c(OCC(=O)O)c2n1`, the inhibition is -9.9% (inactive).

On to `COC(=O)COc1c(Cl)cc(Cl)c2ccc(C)nc12`, for which the inhibition is 70.4% (inactive).

As for `Cc1ccc(NC(=O)CN(C)C(=O)COc2c(Cl)cc(Cl)c3ccc(C)nc23)cc1`, the inhibition was 5.82% (inactive).
